Values joined by “and” are separate entries in the source; they are usually repeats but may differ in a detail not shown here. Equal entries are not always repeated. The whole screen tested about 16,000 compounds, of which about 5,700 (36%) were called active. Another 24% or so got no clear call; they are omitted. The list shows a part of the results. Values without a mark were called inactive. Calls follow the shape of the dose curve; as a rule, active = well fitted curve in the direction sought with a large enough effect; inconclusive = small, poorly fitted or top-dose-only effect, or effect the other way; inactive = no such curve, though single readings can be large or run the other way.
% is scaled to controls: 0 for no effect and ±100 for the full control effect.

This assay deals with Cytochrome P450 1A2 (Homo sapiens) (UniProt P05177). Description: Cytochrome panel assay with activity outcomes. To be noted: recombinant CYP, pro-luciferin dealkylation, luminescence, p450-cyp1a2; series mostly up to 57.1 µM.
Chain of Cytochrome P450 1A2 (Homo sapiens) (P05177 whole entry, looked up): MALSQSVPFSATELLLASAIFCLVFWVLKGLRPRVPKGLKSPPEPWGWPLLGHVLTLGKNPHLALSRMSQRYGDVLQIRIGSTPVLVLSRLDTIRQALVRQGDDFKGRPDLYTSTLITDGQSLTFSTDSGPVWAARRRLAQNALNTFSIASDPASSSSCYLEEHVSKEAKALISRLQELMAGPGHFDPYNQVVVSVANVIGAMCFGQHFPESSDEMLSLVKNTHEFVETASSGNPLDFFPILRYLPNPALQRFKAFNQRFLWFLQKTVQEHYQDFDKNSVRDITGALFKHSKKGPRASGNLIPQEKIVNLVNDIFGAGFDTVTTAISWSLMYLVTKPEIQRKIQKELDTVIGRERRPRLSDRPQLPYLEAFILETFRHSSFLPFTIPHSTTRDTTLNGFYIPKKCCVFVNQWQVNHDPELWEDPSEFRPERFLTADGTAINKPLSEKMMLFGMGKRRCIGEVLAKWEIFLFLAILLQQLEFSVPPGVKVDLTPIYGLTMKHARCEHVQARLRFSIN
As a reminder, the AC50 is the midpoint of the concentration-response curve, whichever way the signal moves. As to `COc1ccccc1CNc1ncncc1-c1ccc2c(c1)OCO2`, the AC50 is 0.158 µM (active). The same measure, in the same setting: under `N#Cc1ccc(CN2CCC3(CC2)CCN(C(=O)c2ccncc2)CC3)cc1` stands “inactive”. Take `Cc1nonc1NC(=O)N1CCCC1`: the AC50 result was “inactive”. As for `O=C(/C=C\c1ccc(O)c(O)c1)O[C@@H]1C[C@](O)(C(=O)O)C[C@@H](O)[C@@H]1O`, the AC50 entry is “inactive”.

On to `CCC(Sc1nc(C)cc(=O)[nH]1)C(=O)Nc1nc2c(s1)CCCC2` (stereo not given), for which the AC50 was 12.6 µM (active). For `CC/C(=N/Nc1ccccc1)c1cnnc(SC)n1`, the AC50 was 10 µM (active). In the case of `O=C(Nc1ccc(OC(F)(F)F)cc1)c1n[nH]c(Cn2cncn2)n1`, the AC50 is 0.158 µM (active).

For `CCC(C)(C)n1nnnc1C(c1ccc(C)cc1)N1CCC(C)CC1` (stereo not given), the AC50 entry is “inactive”. In the case of `CC(C)C(NC(=O)OCc1ccccc1)C(=O)O` (stereo not given), the AC50 entry was “inactive”.

As to `CN(C)CCNc1nc2c(c(=O)n(C)c(=O)n2C)n1C`, the activity, negative = inhibition is -7.73% [at 11.4 µM].

On to `Cc1cc(NC(=O)Nc2ccc(N(C)C)cc2)c2cc(F)cc(F)c2n1`, for which the AC50 is 0.126 µM (active). Same read-out and setting: under `CS(=O)(=O)c1nc(-c2ccccc2)cc(-c2ccccc2)c1C#N` stands 0.891 µM (active).

Consider `CSc1nc2ccccc2cc1/C=C(\C#N)c1cccc(Cl)c1`, for which the AC50 was 2 µM (active).

`Cc1c(N2CCCC2)cc2c(c1NC(=O)c1ccccc1Cl)C(C)(C)CC2(C)C`: the activity, negative = inhibition is -13.1% [at 2.29 µM]. Turning to `C/C(CCc1ccc2c(c1)OCO2)=N\N=C1\NC(=O)CC(C(=O)Nc2ccccc2)S1` (stereo not given), the concentration at half-maximal activity (AC50) is 15.8 µM (active). On to `Clc1ccccc1NN(Cc1ccccn1)c1ccccc1Cl`, for which the activity, negative = inhibition is -22.4% [at 2.29 µM]. With `COc1ccc(-n2c(=O)c(-c3cccc(C#N)c3)nc3cnc(N4CCNCC4)nc32)cc1`, the AC50 is 15.8 µM (active). As for `COC(=O)C(NC(=O)c1ccc(F)cc1)(Nc1ncc(S(=O)(=O)c2ccc([N+](=O)[O-])cc2)s1)C(F)(F)F` (stereo not given), the AC50 entry is “inactive”.

As for `CCc1ccccc1NC(=O)c1ccc(-n2c(C)ccc2C)cc1`, the AC50 was 14.1 µM (active). In the case of `O=C1[C@@H]2[C@@H]3C=C[C@H]([C@@H]2C(=O)N1CN1CCSCC1)[C@@H]1[C@@H]2C(=O)N(CN4CCSCC4)C(=O)[C@@H]2[C@H]31`, the activity, negative = inhibition is -13.4% [at 11.4 µM]. As for `COc1cc(N2CCOCC2)ncn1`, the AC50 result is “inactive”.

Take `NNCCc1ccccc1`: the AC50 is 3.16 µM (active) and 1 µM (active). `CN(C)c1nc(NCc2ccccc2)nc(N/N=C/c2ccc(Cl)cc2Cl)n1`: the AC50 result was “inactive”. For the compound `Cc1cccc(C)c1NC(=O)Nc1ccc(S(N)(=O)=O)cc1`, the activity, negative = inhibition is -10.8% [at 2.29 µM]. With `O=C(COc1ccc(Cl)cc1)N(Cc1ccccc1)c1ccccn1`, the AC50 was 2.24 µM (active).

The values above are taken from PubChem BioAssay AID1851 (National Center for Advancing Translational Sciences (NCATS), 2009).
